# Assay results as given in PubChem BioAssay (EPA / NIEHS).
# Activity calls are given as the source filed them. The calls were made as follows: active = hit-call score of the fitted dose curve at least 0.9, where 1 is the maximum; inactive = score below 0.9.
# Read-out: Transforming Growth Factor (TGFB1), TGFB1 (gene 7040)
# Test: LTEA_HepaRG_TGFB1: Life Technologies and Expression Analysis (LTEA) Assay for Transforming Growth Factor (TGFB1) Transporter using HepaRG (AID 2283533)
# Settings: mRNA level, 48 h; actives raise or lower the signal
# Experimental: LTEA_HepaRG is a cell based, multiplexed-readout assay that uses HepaRG, a human liver cell line, with measurements taken at 48 hours after chemical dosing on a 96-well plate.LTEA_HepaRG_TGFB1 is one of 102 assay component(s) measured in the LTEA HepaRG cell culture assay. It is a marker of Cell proliferation, survival, death.Data from the assay component LTEA_HepaRG_TGFB1 was analyzed into 1 endpoint. This assay endpoint, LTEA_HepaRG_TGFB1, was analyzed with bidirectional fitting relative to DMSO as the negative control and baseline of activity. Using a type of inducible reporter, measures of mRNA induction for gain or loss-of-signal activity can be used to understand regulation of transcription factor activity. To generalize the intended target to other relatable targets, this assay endpoint is annotated to the growth factor intended target family, where the subfamily is transforming growth factor beta.
# A total of 1060 chemcials from the ToxCast library were tested in eight-point concentration-response experiments. Cell culture and cytotoxicity assays were conducted at Thermo Fisher Scientific's Custom Services facility (Madison, WI). A single lot of human HepaRG cells (Thermo Fisher Scientific, Frederick, MD) was used for the cell culture experiments. 96-well format collagen type I coated plates of human HepaRG cells were prepared using established methods. Briefly, cryopreserved HepaRG cells were thawed, plated at a density of approximately 100,000 cells/well in HepaRG Thaw, Plate, and General Purpose media (HPRG770, Thermo Fisher Scientific), and incubated for 48 hours. 0.5% DMSO was selected as vehicle control to balance the requisite need of DMSO in HepaRG cultures to maintain differentiation (for example, baseline metabolism, proportions of hepatocytes vs. cholangiocytes), while enabling further hepatic receptor pathway activation (for example, PXR and CAR) in response to chemical exposure. 48 hours after plating, the culture medium was replaced with HepaRG Serum-Free Incudtion Media. Cells were exposed to each test chemical in duplicate and maintained in CO2 incubators for another 48 hours. Chemical plates were thawed to room temperature and 200x concentrations of treatment groups were prepared. 8-point conentration-reponse curves were made with the highest exposure at 100 uM, followed by half-log dilutions, all in 0.5% DMSO. Each test plate contained variouse controls, induction positive controls (1mM phenobarbital), cytotoxicity positive controls ([…] aflatoxin B1), vehicle controls (0.5% DMSO), and total lysis controls (0.5% DMSO). Cell morphology images were taken using an Essen IncuCyte FLR automated microscope, with six 96-well plates imaged in about 24 minutes. Images were captured and exported and JPEG files. Spent culture media was transfered to black-well plates for the LDH assay, and remaining media was sorted at -80 C for later use. Cells were treated with RLT buffer and frozen until shipped for gene expression analysis. Total RNA was isolated from the cell suspension in 75 uL of Buffer RLT (Qiagen, Germantown, MD 20874) by Quintiles/Expression Analysis (Durham, NC) using a custom isolation procedure. Total RNA from each plate well was transferred to a preamplification plate. Fluidigm's 96.96 Dynamic ArrayTM (Fluidigm, Amsterdam, the Netherlands) technology was used for gene expression analyses by quantitative reverse transcription polymerase chain reaction (qRT-PCR, performed by Quintiles/Expression Analysis, Durham, NC)89. Standard TaqManTM Assays (Applied Biosystems/ThermoFisher Scientific, Foster City, CA) were used to assess the expression of 93 genes selected based on their selectivity and sensitivity to important hepatic receptors known to be modulated by environmental chemicals; importance in human hepatocyte functionality; and hepatotoxicity. […]
Structure (SMILES),AC50,outcome
CN1C(=O)N(c2ccccc2Br)Cc2cnc(Nc3ccc4c(c3)OCC(CO)O4)nc21 (stereo not given),24.2 µM (active),–
Cc1c2ccccc2c(C)c2c1ccc1ccccc12,35 µM (active),–
CCCCOC(=O)c1ccc(O)cc1,–,inactive
C[C@]12CC[C@@H]3c4ccc(O)cc4CC[C@H]3[C@@H]1CCC2=O,–,inactive
O=C1c2ccccc2C(=O)N1CCc1noc(-c2ccc(CN3CCCCCC3)s2)n1,–,inactive
O=C(O)Cc1cc(I)c(Oc2ccc(O)c(I)c2)c(I)c1,79.5 µM (active),–
Cc1ccc(C(C)C)cc1,–,inactive
Cc1cn([C@H]2C[C@H](N=[N+]=[N-])[C@@H](CO)O2)c(=O)[nH]c1=O,–,inactive
CCN(Cc1cccnc1)C(=O)c1cccc(Cl)c1[C@]1(C)C(=O)N(Cc2ccc(OC)cc2OC)c2ccc(Cl)cc21,14.5 µM (active),–
O=C(O)c1ccccc1C(=O)OCc1ccccc1,–,inactive
O=C(O)Cn1c(=O)n(Cc2ccc(Br)cc2F)c(=O)c2ccc(Cl)cc21,–,inactive
CCN(CC)C(=O)c1cc(S(=O)(=O)Cc2ccccc2)c(N2CCC(c3ccccc3)CC2)cc1N(CC)CCN(C)C,–,inactive
CN(C[C@@H](CC[N+]12CCC(C3CCCCC3)(CC1)CC2)c1ccc(Cl)c(Cl)c1)C(=O)c1cc(C(F)(F)F)cc(C(F)(F)F)c1,12.3 µM (active),–
CC1=CC(=O)/C(=C(/C)O)C(=O)O1,–,inactive
CCCCCCCCCC(=O)O,–,inactive
CC(=O)N1CCN(c2ccc(OC[C@H]3CO[C@](Cn4ccnc4)(c4ccc(Cl)cc4Cl)O3)cc2)CC1,90.9 µM (active),–
CC(O)CC(C)(C)O (stereo not given),–,inactive
NC(=O)c1nc(-c2cccc(-c3cc(F)ccc3OCC(F)(F)C(F)(F)F)c2)n[nH]1,–,inactive
CCCCCCCC[Si](OCC)(OCC)OCC,–,inactive
COCC(C)OCC(C)OCC(C)O (stereo not given),–,inactive

Structure (SMILES),AC50,outcome
CC/C(=C(/CC)c1ccc(O)cc1)c1ccc(O)cc1,90.8 µM (active),–
CCCCCCCCCCCO,–,inactive
O=C1O[C@H]([C@@H](O)CO)C(O)=C1O,–,inactive
CCN(Cc1cccc(S(=O)(=O)O)c1)c1ccc(C(=C2C=CC(=[N+](CC)Cc3cccc(S(=O)(=O)O)c3)C=C2)c2ccccc2S(=O)(=O)[O-])cc1,–,inactive
O=C=NCCCCCCN=C=O,–,inactive
O=c1c(-c2ccc(O)cc2)coc2cc(O)cc(O)c12,–,inactive
CC1(C)NC(=O)N(c2ccc([N+](=O)[O-])c(C(F)(F)F)c2)C1=O,–,inactive
CO[C@H]1/C=C/O[C@@]2(C)Oc3c(C)c(O)c4c(O)c(c(/C=N/N5CCN(C)CC5)c(O)c4c3C2=O)NC(=O)/C(C)=C\C=C\[C@H](C)[C@H](O)[C@@H](C)[C@@H](O)[C@@H](C)[C@H](OC(C)=O)[C@@H]1C,–,inactive
O=C1CCC(C2CCCCC2)CC1,–,inactive
Clc1ccccc1C(c1ccccc1)(c1ccccc1)n1ccnc1,91.9 µM (active),–
c1ccc2n[nH]nc2c1,–,inactive
Oc1ccc2ccccc2c1,–,inactive
CCCCOC(=O)CC(CC(=O)OCCCC)(OC(C)=O)C(=O)OCCCC,–,inactive
NCc1cccc(C2CCN(C(=O)c3ccc(C#Cc4ccccc4F)o3)CC2)c1,–,inactive
CCCC(=O)OCCC(C)C,–,inactive
Cc1cc(F)ccc1-c1cc(N2CC[C@@H](O)[C@H]2CO)ncc1N(C)C(=O)C(C)(C)c1cc(C(F)(F)F)cc(C(F)(F)F)c1,19.3 µM (active),–
CCCCCCCCOc1ccc(C(=O)c2ccccc2)c(O)c1,–,inactive
CCCCCCCCCCCCO,–,inactive
CC(C)(c1cc(Br)c(O)c(Br)c1)c1cc(Br)c(O)c(Br)c1,–,inactive
COc1cccc([C@H](O)C2CCN(CCc3ccc(F)cc3)CC2)c1OC,–,inactive
